Laboratory results taken from PubChem BioAssay (EPA / NIEHS).
Results filed as inconclusive are left out. The source made the active and inactive calls. The calls were made as follows, unless noted: active = hit-call score of the fitted dose curve at least 0.9, where 1 is the maximum; inactive = score below 0.9.

Experiments:
[1] = read-out: E-selectin (Homo sapiens) (UniProt P16581); assay: BSK_3C_Eselectin: BioMAP Diversity Plus: 3C Assay for Eselectin Biomarker Activity (AID 2283015); details: primary human endothelial cells (HUVEC); actives raise or lower the signal
In short: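 Endpoint derived by bidirectional fitting against DMSO vehicle; signal is ELISA-detected E-selectin from primary HUVEC at 24 h post-dosing, with parallel SRB staining (0.1% SRB, 560 nm) flagging cytotoxicity.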

[2] = read-out: Interleukin-1 alpha (IL1a), IL1A (gene 3552); assay: BSK_BE3C_IL1a: BioMAP Diversity Plus: BE3C Assay for Interleukin-1 alpha (IL1a) Biomarker Activity (AID 2283016); details: primary human bronchial epithelial cells; actives raise or lower the signal
In short: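 BE3C primary human bronchial epithelium; cpd 24 h; IL-1a by ELISA; bidirectional fit vs DMSO; parallel SRB (0.1% SRB, 10% TCA fix, 560 nm) for cytotoxicity.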

[3] = read-out: Monocyte Chemoattractant Protein-1 (MCP1), CCL2 (gene 6347); assay: BSK_3C_MCP1: BioMAP Diversity Plus: 3C Assay for Monocyte Chemoattractant Protein-1 (MCP1) Biomarker Activity (AID 2283017); details: primary human endothelial cells (HUVEC); actives raise or lower the signal
In short: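 Using human vascular primary endothelium, researchers measured MCP-1 by ELISA 24 h after treatment, with DMSO serving as negative control for bidirectional fitting.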

[4] = read-out: Monocyte Chemoattractant Protein-1 (MCP1), CCL2 (gene 6347); assay: BSK_4H_MCP1: BioMAP Diversity Plus: 4H Assay for Monocyte Chemoattractant Protein-1 (MCP1) Biomarker Activity (AID 2283018); details: primary human endothelial cells (HUVEC); actives raise or lower the signal
In short: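 ELISA read-out of MCP-1 from human vascular endothelial primary cells taken at 24 hours after compound exposure. Activity was fitted in both directions relative to DMSO, which served as negative control.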

[5] = read-out: Human Leukocyte Antigen - DR isotype (HLADR), HLA-DRA (gene 3122); assay: BSK_3C_HLADR: BioMAP Diversity Plus: 3C Assay for Human Leukocyte Antigen - DR isotype (HLADR) Biomarker Activity (AID 2283019); details: primary human endothelial cells (HUVEC); actives raise or lower the signal;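 also: ELISA of cell-surface HLA-DR on HUVEC 24 h after dosing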
In short: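 Compound added to primary HUVEC cultures, 24 h incubation, then HLA-DR determined by ELISA; endpoint derived by bidirectional fitting relative to DMSO negative control.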

[6] = read-out: Interleukin-8 (IL8), CXCL8 (gene 3576); assay: BSK_3C_IL8: BioMAP Diversity Plus: 3C Assay for Interleukin-8 (IL8) Biomarker Activity (AID 2283020); details: primary human endothelial cells (HUVEC); actives raise or lower the signal
In short: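 ELISA read-out of IL-8 from human umbilical vein endothelium, measured 24 h after chemical dosing. Activity is expressed relative to DMSO negative control, with both increases and decreases fitted.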

[7] = read-out: Monokine induced gamma interferon (MIG), CXCL9 (gene 4283); assay: BSK_3C_MIG: BioMAP Diversity Plus: 3C Assay for Monokine induced gamma interferon (MIG) Biomarker Activity (AID 2283021); details: primary human endothelial cells (HUVEC); actives raise or lower the signal;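 as to AC50: MIG protein level measured by immunoassay in the treated endothelial cultures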
In short: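 Read-out is ELISA detection of MIG on human umbilical vein endothelial cells, taken 24 h after dosing. Gain or loss of signal was scored relative to DMSO controls using bidirectional curve fitting.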

[8] = BSK_3C_SRB: Viability Assessment in the BioMAP Diversity Plus: 3C Assay (AID 2283023); details: primary human endothelial cells (HUVEC);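 also: fitted both ways against DMSO so a hit may be signal rise or drop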
In short: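 Overt cytotoxicity is gauged in parallel confluent HUVEC cultures by SRB total-protein staining at the time of biomarker measurement, 24 h after dosing. Gain or loss of signal is fitted versus DMSO.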

[9] = read-out: Matrix Metallopeptidase 1 (MMP1), MMP1 (gene 4312); assay: BSK_BE3C_MMP1: BioMAP Diversity Plus: BE3C Assay for Matrix Metallopeptidase 1 (MMP1) Biomarker Activity (AID 2283024); details: primary human bronchial epithelial cells; actives raise or lower the signal
In short: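 Human bronchial epithelial cells (BE3C system) exposed to compound for 24 h; MMP1 then quantified by ELISA. Activity was fitted in both directions relative to DMSO.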

[10] = BSK_3C_Vis: BioMAP Diversity Plus: 3C Assay for Morphology Visualization (AID 2283025); details: primary human endothelial cells (HUVEC);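 also: fitted both ways so gain or loss versus DMSO counts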;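 as to AC50: light microscopy image of cell morphology used as background control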
In short: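 Chemicals were added to primary human umbilical vein endothelium, cells were incubated 24 h, and morphology was then visualized by light microscopy. Gain or loss of signal was fitted bidirectionally relative to DMSO.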

[11] = read-out: Pselectin, SELP (gene 6403); assay: BSK_4H_Pselectin: BioMAP Diversity Plus: 4H Assay for Pselectin Biomarker Activity (AID 2283026); details: primary human endothelial cells (HUVEC); actives raise or lower the signal
In short: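 ELISA read-out of P-selectin on human umbilical vein endothelium after 24 h of dosing. Values derive from bidirectional fitting relative to DMSO. Parallel SRB protein staining flagged overt cytotoxicity.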

[12] = BSK_4H_SRB: Viability Assessment in the BioMAP Diversity Plus: 4H Assay (AID 2283027); details: primary human endothelial cells (HUVEC);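 also: cells exposed to compound for 24 h before staining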;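 as to AC50: curves fitted both ways versus DMSO so AC50 may be loss or gain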
In short: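 Human umbilical vein endothelial cells, 24 h after chemical dosing; total protein measured by 0.1% sulforhodamine B staining after 10% TCA fixation, read at 560 nm. Bidirectional fitting against DMSO.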

[13] = BSK_BE3C_SRB: Viability Assessment in the BioMAP Diversity Plus: BE3C Assay (AID 2283028); details: primary human bronchial epithelial cells;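 as to AC50: fitted both ways so AC50 may mark signal gain or loss versus DMSO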
In short: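 SRB total-protein staining (0.1%, after TCA fixation) of chemically dosed human bronchial epithelial primary cells at 24 h; DMSO serves as the negative control for bidirectional curve fitting.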

[14] = read-out: Thrombomodulin, THBD (gene 7056); assay: BSK_3C_Thrombomodulin: BioMAP Diversity Plus: 3C Assay for Thrombomodulin Biomarker Activity (AID 2283029); details: primary human endothelial cells (HUVEC); actives raise or lower the signal
In short: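 Read-out is ELISA of thrombomodulin on human umbilical vein endothelium 24 h after chemical dosing. Gain or loss of signal is scored relative to DMSO. Overt cytotoxicity is checked in parallel cultures by sulforhodamine B staining.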

[15] = biological target: human Vitamin D Receptor (VDR), VDR (gene 7421) (UniProt P11473); assay: ATG_VDR_TRANS: Attagene TRANS-FACTORIAL HepG2 Assay for human Vitamin D Receptor (VDR) (AID 2283022; active = hit-call score of the fitted dose curve at least 0.9, where 1 is the maximum)
human Vitamin D Receptor (VDR), VDR (gene 7421), sequence (P11473 whole entry, looked up): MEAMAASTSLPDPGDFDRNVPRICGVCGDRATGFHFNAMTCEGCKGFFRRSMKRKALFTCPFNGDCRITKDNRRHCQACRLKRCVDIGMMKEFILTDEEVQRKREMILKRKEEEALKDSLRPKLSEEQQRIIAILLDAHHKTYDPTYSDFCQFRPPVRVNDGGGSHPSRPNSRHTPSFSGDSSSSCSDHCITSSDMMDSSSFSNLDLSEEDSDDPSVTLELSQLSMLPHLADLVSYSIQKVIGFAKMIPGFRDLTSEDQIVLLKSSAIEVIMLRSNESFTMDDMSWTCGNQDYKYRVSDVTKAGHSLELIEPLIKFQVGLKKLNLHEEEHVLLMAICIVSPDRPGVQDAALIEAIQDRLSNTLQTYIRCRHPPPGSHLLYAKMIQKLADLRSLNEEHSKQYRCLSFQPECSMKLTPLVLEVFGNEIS
In short: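 Multiplexed TRANS reporter in HepG2; 24 h treatment; reporter mRNA by RT-PCR plus capillary electrophoresis; upregulation scored relative to DMSO.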

[16] = biological target: human Retinoid X Receptor beta (RXRb), RXRB (gene 6257) (UniProt P28702); assay: ATG_RXRb_TRANS: Attagene TRANS-FACTORIAL HepG2 Assay for human Retinoid X Receptor beta (RXRb) (AID 2283013; active = hit-call score of the fitted dose curve at least 0.9, where 1 is the maximum)
human Retinoid X Receptor beta (RXRb), RXRB (gene 6257), sequence (P28702 whole entry, looked up, the tested form may be a part): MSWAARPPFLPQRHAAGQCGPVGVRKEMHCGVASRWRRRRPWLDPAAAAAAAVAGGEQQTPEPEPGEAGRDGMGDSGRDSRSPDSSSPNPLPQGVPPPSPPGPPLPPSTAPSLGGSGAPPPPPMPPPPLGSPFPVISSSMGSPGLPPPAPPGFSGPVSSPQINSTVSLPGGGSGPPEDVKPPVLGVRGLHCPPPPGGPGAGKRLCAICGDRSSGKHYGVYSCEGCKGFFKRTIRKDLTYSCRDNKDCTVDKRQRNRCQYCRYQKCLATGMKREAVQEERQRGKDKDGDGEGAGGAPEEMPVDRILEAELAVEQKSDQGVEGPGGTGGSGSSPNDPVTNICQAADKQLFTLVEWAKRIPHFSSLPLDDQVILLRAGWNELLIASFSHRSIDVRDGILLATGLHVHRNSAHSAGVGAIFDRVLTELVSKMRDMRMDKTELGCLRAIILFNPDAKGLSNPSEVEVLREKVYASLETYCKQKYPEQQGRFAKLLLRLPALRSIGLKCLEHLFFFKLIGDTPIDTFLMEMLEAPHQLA
In short: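 Transfect HepG2 with GAL4-UAS multi-reporter constructs (chimeric NR-Gal4, TRANS format); dose compound 24 h; isolate RNA, RT-PCR, FAM primer extension, HpaI digest; quantify by capillary electrophoresis; positive direction vs DMSO.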

[17] = biological target: human Thyroid Receptor alpha (THRa1), THRA (gene 7067) (UniProt P10827); assay: ATG_THRa1_TRANS: Attagene TRANS-FACTORIAL HepG2 Assay for human Thyroid Receptor alpha (THRa1) (AID 2283014; active = hit-call score of the fitted dose curve at least 0.9, where 1 is the maximum)
human Thyroid Receptor alpha (THRa1), THRA (gene 7067), sequence (P10827 whole entry, looked up, the tested form may be a part): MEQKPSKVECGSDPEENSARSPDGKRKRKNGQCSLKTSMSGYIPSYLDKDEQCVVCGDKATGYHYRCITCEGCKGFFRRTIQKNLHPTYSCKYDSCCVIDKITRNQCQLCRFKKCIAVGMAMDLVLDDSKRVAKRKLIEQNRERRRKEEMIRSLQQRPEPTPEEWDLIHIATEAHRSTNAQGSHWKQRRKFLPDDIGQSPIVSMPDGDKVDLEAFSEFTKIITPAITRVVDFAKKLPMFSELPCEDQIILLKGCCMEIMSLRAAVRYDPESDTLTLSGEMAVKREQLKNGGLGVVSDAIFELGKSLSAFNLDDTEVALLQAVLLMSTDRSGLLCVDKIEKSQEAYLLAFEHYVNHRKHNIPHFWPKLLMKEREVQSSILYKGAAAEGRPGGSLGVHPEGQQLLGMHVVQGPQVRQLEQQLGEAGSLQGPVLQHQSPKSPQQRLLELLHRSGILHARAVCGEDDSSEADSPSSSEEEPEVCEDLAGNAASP
In short: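 Measured here is mRNA from a GAL4-UAS reporter in transfected HepG2 cells carrying a Gal4-fused receptor, 24 h post-dose. DMSO served as negative control and baseline.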

[18] = biological target: Retinoic acid receptor RXR-alpha (Homo sapiens) (UniProt P19793); assay: ATG_RXRa_TRANS: Attagene TRANS-FACTORIAL HepG2 Assay for human Retinoid X Receptor alpha (RXRa) (AID 2283012; active = hit-call score of the fitted dose curve at least 0.9, where 1 is the maximum)
Retinoic acid receptor RXR-alpha (Homo sapiens), sequence (P19793 whole entry, looked up, the tested form may be a part): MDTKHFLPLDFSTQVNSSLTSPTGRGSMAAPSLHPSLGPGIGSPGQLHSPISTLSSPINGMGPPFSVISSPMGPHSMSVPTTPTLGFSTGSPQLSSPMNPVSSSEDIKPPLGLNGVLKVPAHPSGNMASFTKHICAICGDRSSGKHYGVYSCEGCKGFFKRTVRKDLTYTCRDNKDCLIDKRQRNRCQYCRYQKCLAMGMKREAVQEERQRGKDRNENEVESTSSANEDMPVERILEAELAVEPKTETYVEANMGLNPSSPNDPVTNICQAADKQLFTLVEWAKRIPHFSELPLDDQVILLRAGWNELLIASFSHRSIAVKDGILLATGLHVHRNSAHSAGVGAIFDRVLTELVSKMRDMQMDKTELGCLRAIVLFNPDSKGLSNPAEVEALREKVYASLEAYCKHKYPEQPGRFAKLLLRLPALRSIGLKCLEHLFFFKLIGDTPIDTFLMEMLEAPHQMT
In short: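 Transient transfection of human HepG2 with multiple GAL4-UAS reporter constructs; 24 h compound exposure; total RNA isolated, reverse-transcribed, PCR-amplified, 6-FAM labelled, HpaI-cut, resolved by capillary electrophoresis. Positive-direction fit versus DMSO.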

Measured: AC50

E-selectin (Homo sapiens), sequence (P16581 whole entry, looked up): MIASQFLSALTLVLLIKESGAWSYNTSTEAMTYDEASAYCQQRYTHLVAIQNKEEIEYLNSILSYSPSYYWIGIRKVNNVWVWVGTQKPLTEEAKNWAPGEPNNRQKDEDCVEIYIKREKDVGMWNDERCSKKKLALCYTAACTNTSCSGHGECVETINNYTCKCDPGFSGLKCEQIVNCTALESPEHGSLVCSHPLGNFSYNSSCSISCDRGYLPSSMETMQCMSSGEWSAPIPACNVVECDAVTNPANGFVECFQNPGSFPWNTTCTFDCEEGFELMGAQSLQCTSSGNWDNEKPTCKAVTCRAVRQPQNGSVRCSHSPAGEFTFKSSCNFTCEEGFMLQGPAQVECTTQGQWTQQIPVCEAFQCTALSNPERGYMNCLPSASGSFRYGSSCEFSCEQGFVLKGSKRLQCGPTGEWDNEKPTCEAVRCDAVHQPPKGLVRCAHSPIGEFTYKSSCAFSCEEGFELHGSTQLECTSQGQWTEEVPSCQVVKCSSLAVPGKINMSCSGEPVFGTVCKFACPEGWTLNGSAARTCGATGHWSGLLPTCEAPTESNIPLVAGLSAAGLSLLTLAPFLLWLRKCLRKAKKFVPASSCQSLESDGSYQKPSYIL

C=CN1CCCC1=O
not listed: [15] | [16] | [17] | [18]
inactive: all other assays above

OC(CCl)CCl
not listed: [5] | [16] | [17] | [18]
inactive: all other assays above

CNC(C)=O
not listed: [5] | [15] | [18]
inactive: all other assays above

CC(=O)c1ccccc1
not listed: [5] | [15] | [16]
inactive: all other assays above

CCn1nc(C)c2c1C(=O)NCC(c1ccc(O)cc1)=N2
not listed: [5] | [15] | [18]
inactive: all other assays above

CCCCCCCCCCCCCCCCOS(=O)(=O)O
active: [16] 14.6 µM | [2] 14.7 µM | [13] 16.6 µM
not listed: [5] | [18]
inactive: all other assays above

CCCCC(CC)C(=O)OCCOCCOCCOC(=O)C(CC)CCCC (configuration not stated)
not listed: [5] | [15] | [16] | [17]
inactive: all other assays above

COc1cc2c(c(OC)c1OC)-c1ccc(OC)c(=O)cc1[C@@H](NC(C)=O)CC2
active: [8] 0.148 µM | [10] 0.488 µM | [11] 0.293 µM | [12] 0.148 µM
not listed: [5] | [18]
inactive: all other assays above

CCCCCCCCCCCCCCO
inactive: [17] | [2] | [15] | [9] | [13] | [14]
active: [16] 45.4 µM | [1] 36.7 µM | [3] 30.5 µM | [4] 29.6 µM | [6] 30.4 µM | [7] 30.7 µM | [8] 31.3 µM | [10] 37.5 µM | [11] 33.1 µM | [12] 34 µM

NC(N)=O
not listed: [15] | [17] | [18]
inactive: all other assays above

O=C1CN(N=Cc2ccc([N+](=O)[O-])o2)C(=O)N1
active: [16] 45.6 µM | [1] 9.86 µM
not listed: [18]
inactive: all other assays above

NC(=O)N(O)[C@@H]1COc2cc(OCc3ccccc3)ccc21
not listed: [16] | [17] | [18]
inactive: all other assays above
